In PubChem BioAssay AID1159580 (chemical genetic matrix, 2015):
About 2,000 (36%) of roughly 5,500 compounds were called active. Not shown: some 18% with an inconclusive outcome. Rule as the data show it: active = normalized growth mostly below about 0.91 (no sharp cut-off); inconclusive = no clear call, values can overlap the other calls; inactive = mostly above about 0.92. Some of the results follow.

Experiment: chemical genetic growth profiling, strain panel (AID 1159580);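 also: tested at 20 µM; growth read once vehicle control cultures reached saturation at 30 °C; 1 = growth at the plate median or of vehicle wells; lower values mean less growth of the strain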
Details: growth OD

Measured: normalized growth

CC(=O)OCC1=C(C(=O)O)N2C(=O)[C@@H](NC(=O)CCCC(N)C(=O)O)C2SC1 (some centres not stated)
inactive: S. cerevisiae deletion strains, locus YJR075W, strain HOC1, hits give low values 1.05 | S. cerevisiae deletion strains, locus YKL009W, strain mrt4, hits give low values 0.996 | S. cerevisiae deletion strains, locus YKL068W, hits give low values 1 | S. cerevisiae deletion strains, locus YKL085W, strain MDH1 (second series), hits give low values 0.995 | S. cerevisiae deletion strains, locus YKL085W, strain MDH1, hits give low values 0.995 | S. cerevisiae deletion strains, locus YKL160W, strain elf1, hits give low values 0.998 | S. cerevisiae deletion strains, locus YKL190W, strain CNB1, hits give low values 1.01 | S. cerevisiae deletion strains, locus YKR001C, strain vps1, hits give low values 1.03 | S. cerevisiae deletion strains, locus YKR026C, strain gcn3, hits give low values 0.969 | S. cerevisiae deletion strains, locus YKR091W, strain srl3, hits give low values 0.999 | S. cerevisiae deletion strains, locus YLL001W, strain dnm1, hits give low values 0.973 | S. cerevisiae deletion strains, locus YLL026W, hits give low values 0.996 | S. cerevisiae deletion strains, locus YLL041C, strain sdh2, hits give low values 0.993 | S. cerevisiae deletion strains, locus YLR027C, strain aat2, hits give low values 0.998 | S. cerevisiae deletion strains, locus YLR039C, strain RIC1, hits give low values 1.02 | S. cerevisiae deletion strains, locus YLR058C, strain SHM2, hits give low values 1.02 | S. cerevisiae deletion strains, locus YLR102C, strain apc9, hits give low values 0.997 | S. cerevisiae deletion strains, locus YLR113W, strain HOG1, hits give low values 1.01 | S. cerevisiae deletion strains, locus YLR221C, strain rsa3, hits give low values 0.994 | S. cerevisiae deletion strains, locus YLR258W, strain gsy2, hits give low values 1.02 | S. cerevisiae deletion strains, locus YLR262C, strain YPT6 (second series), hits give low values 0.978 | S. cerevisiae deletion strains, locus YLR262C, strain YPT6, hits give low values 1.02 | S. cerevisiae deletion strains, locus YLR268W, strain sec22, hits give low values 1.01 | S. cerevisiae deletion strains, locus YLR320W, strain mms22, hits give low values 1.01 | S. cerevisiae deletion strains, locus YLR330W, strain CHS5, hits give low values 1.01 | S. cerevisiae deletion strains, locus YLR342W, strain FKS1 (second series), hits give low values 1.04 | S. cerevisiae deletion strains, locus YLR342W, strain FKS1, hits give low values 1.01 | S. cerevisiae deletion strains, locus YLR357W, strain rsc2, hits give low values 0.99 | S. cerevisiae deletion strains, locus YLR370C, strain arc18, hits give low values 1.01 | S. cerevisiae deletion strains, locus YLR371W, strain rom2, hits give low values 1.01 | S. cerevisiae deletion strains, locus YLR384C, strain iki3, hits give low values 0.994 | S. cerevisiae deletion strains, locus YLR418C, strain cdc73, hits give low values 1 | S. cerevisiae deletion strains, locus YML016C, strain PPZ1, hits give low values 1.01 | S. cerevisiae deletion strains, locus YML032C, strain rad52, hits give low values 1.02 | S. cerevisiae deletion strains, locus YML120C, strain ndi1, hits give low values 0.996 | S. cerevisiae deletion strains, locus YML124C, strain tub3, hits give low values 1 | S. cerevisiae deletion strains, locus YMR058W, strain fet3, hits give low values 0.994 | S. cerevisiae deletion strains, locus YMR078C, strain ctf18, hits give low values 1 | S. cerevisiae deletion strains, locus YMR125W, strain sto1, hits give low values 0.996 | S. cerevisiae deletion strains, locus YMR129W, hits give low values 0.988 | S. cerevisiae deletion strains, locus YMR205C, strain PFK2, hits give low values 1.02 | S. cerevisiae deletion strains, locus YMR223W, strain ubp8, hits give low values 1.04 | S. cerevisiae deletion strains, locus YMR231W, strain pep5, hits give low values 0.988 | S. cerevisiae deletion strains, locus YMR263W, strain SAP30, hits give low values 1.04 | S. cerevisiae deletion strains, locus YMR307W, strain GAS1, hits give low values 0.987 | S. cerevisiae deletion strains, locus YNL067W, strain RPL9B, hits give low values 1.01 | S. cerevisiae deletion strains, locus YNL071W, strain lat1, hits give low values 1.01 | S. cerevisiae deletion strains, locus YNL128W, strain TEP1, hits give low values 1.01 | S. cerevisiae deletion strains, locus YNL153C, strain GIM3, hits give low values 1.03 | S. cerevisiae deletion strains, locus YNL183C, strain NPR1, hits give low values 0.946 | S. cerevisiae deletion strains, locus YNL209W, strain ssb2, hits give low values 0.998 | S. cerevisiae deletion strains, locus YNL233W, strain BNI4, hits give low values 1.02 | S. cerevisiae deletion strains, locus YNL248C, strain rpa49, hits give low values 0.996 | S. cerevisiae deletion strains, locus YNL250W, strain rad50, hits give low values 1 | S. cerevisiae deletion strains, locus YNL271C, strain bni1, hits give low values 0.998 | S. cerevisiae deletion strains, locus YNL298W, strain CLA4, hits give low values 1.02 | S. cerevisiae deletion strains, locus YNL307C, strain MCK1, hits give low values 1.01 | S. cerevisiae deletion strains, locus YNL322C, strain KRE1 (second series), hits give low values 0.99 | S. cerevisiae deletion strains, locus YNL322C, strain KRE1, hits give low values 1.01 | S. cerevisiae deletion strains, locus YNR049C, strain mso1, hits give low values 0.996 | S. cerevisiae deletion strains, locus YNR052C, strain pop2, hits give low values 1.02 | S. cerevisiae deletion strains, locus YOL006C, strain TOP1, hits give low values 1 | S. cerevisiae deletion strains, locus YOL012C, strain htz1 0.841 | S. cerevisiae deletion strains, locus YOL147C, strain pex11, hits give low values 0.997 | S. cerevisiae deletion strains, locus YOR001W, strain rrp6, hits give low values 0.998 | S. cerevisiae deletion strains, locus YOR061W, strain CKA2, hits give low values 1.01 | S. cerevisiae deletion strains, locus YOR069W, strain VPS5, hits give low values 1 | S. cerevisiae deletion strains, locus YOR070C, strain gyp1, hits give low values 0.995 | S. cerevisiae deletion strains, locus YOR080W, strain dia2, hits give low values 1 | S. cerevisiae deletion strains, locus YOR083W, strain WHI5, hits give low values 0.993 | S. cerevisiae deletion strains, locus YOR106W, strain vam3, hits give low values 0.999 | S. cerevisiae deletion strains, locus YOR136W, strain idh2, hits give low values 1 | S. cerevisiae deletion strains, locus YOR144C, strain elg1, hits give low values 0.99 | S. cerevisiae deletion strains, locus YOR184W, strain ser1, hits give low values 1.02 | S. cerevisiae deletion strains, locus YOR231W, strain MKK1, hits give low values 1 | S. cerevisiae deletion strains, locus YOR265W, strain rbl2, hits give low values 0.993 | S. cerevisiae deletion strains, locus YOR270C, strain vph1, hits give low values 1.08 | S. cerevisiae deletion strains, locus YOR290C, strain snf2, hits give low values 0.973 | S. cerevisiae deletion strains, locus YOR316C, strain cot1, hits give low values 0.994 | S. cerevisiae deletion strains, locus YPL051W, strain arl3, hits give low values 0.99 | S. cerevisiae deletion strains, locus YPL055C, strain LGE1, hits give low values 1.03 | S. cerevisiae deletion strains, locus YPL078C, strain atp4, hits give low values 0.994 | S. cerevisiae deletion strains, locus YPL106C, strain sse1, hits give low values 0.981 | S. cerevisiae deletion strains, locus YPL240C, strain hsp82, hits give low values 1.01 | S. cerevisiae deletion strains, locus YPL241C, strain CIN2, hits give low values 1.01 | S. cerevisiae deletion strains, locus YPL256C, strain CLN2, hits give low values 0.967 | S. cerevisiae deletion strains, locus YPR119W, strain clb2, hits give low values 1 | S. cerevisiae deletion strains, locus YPR141C, strain kar3, hits give low values 1 | S. cerevisiae deletion strains, locus YPR163C, strain tif3, hits give low values 1 | S. cerevisiae deletion strains, locus YPR167C, strain met16, hits give low values 1 | S. cerevisiae deletion strains, strain wtn01, hits give low values 1 | S. cerevisiae strains, strain wild type, hits give low values 1.02
